Laboratory results published in PubChem BioAssay (Tox21).
Results filed as inconclusive are left out. The source made the active and inactive calls. Unless noted, the call rests on the fitted dose curve; in most records, active means well fitted curve in the direction sought with a large enough effect in the repeat runs; inconclusive means weak or mixed curves; inactive means no such curve, though single readings can be large; an effect the other way counts as inactive or inconclusive.

Tests used:
[1] = molecular target: Aryl hydrocarbon receptor (Homo sapiens) (UniProt P35869); assay: qHTS assay to identify small molecule that activate the aryl hydrocarbon receptor (AhR) signaling pathway (AID 743085); further: nearly all actives have a fitted effect of over 15% in size; further: potency means the concentration at half of the fitted maximal effect;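 on activation: HG2L7.5c1 human HepG2 liver cells with stably integrated DRE-driven firefly reporter; series mostly up to about 70 µM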
Aryl hydrocarbon receptor (Homo sapiens), sequence (P35869 whole entry, looked up): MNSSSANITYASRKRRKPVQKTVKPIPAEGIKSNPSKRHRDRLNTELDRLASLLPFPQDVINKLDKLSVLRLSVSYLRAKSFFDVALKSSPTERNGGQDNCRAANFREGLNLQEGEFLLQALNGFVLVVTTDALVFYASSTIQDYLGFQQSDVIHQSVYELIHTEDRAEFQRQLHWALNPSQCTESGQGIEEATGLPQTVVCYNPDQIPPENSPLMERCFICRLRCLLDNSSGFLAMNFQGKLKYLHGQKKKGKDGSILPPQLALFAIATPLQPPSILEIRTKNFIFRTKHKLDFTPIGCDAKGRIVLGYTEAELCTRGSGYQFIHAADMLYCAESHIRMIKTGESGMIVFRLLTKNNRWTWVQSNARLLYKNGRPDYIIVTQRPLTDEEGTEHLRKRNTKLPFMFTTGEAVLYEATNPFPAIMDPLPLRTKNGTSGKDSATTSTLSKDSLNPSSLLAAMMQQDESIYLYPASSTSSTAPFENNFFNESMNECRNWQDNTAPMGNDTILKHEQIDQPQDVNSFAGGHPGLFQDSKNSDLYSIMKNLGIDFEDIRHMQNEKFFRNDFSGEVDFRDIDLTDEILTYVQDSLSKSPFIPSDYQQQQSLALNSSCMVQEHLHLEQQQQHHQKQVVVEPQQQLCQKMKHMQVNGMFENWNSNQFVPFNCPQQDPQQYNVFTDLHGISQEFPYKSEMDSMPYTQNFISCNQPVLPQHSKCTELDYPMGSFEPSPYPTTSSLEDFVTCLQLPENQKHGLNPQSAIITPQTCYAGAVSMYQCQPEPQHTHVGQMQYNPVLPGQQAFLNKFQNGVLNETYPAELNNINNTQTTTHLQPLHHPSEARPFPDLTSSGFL
Procedure, shortened: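 Cell line HG2L7.5c1 (human hepatoma, 20× DRE-luc). Plated, 5 h 37C, compound/DMSO added, 24 h 37C. CellTiter-Fluor 30 min 37C → fluorescence; then ONE-Glo 30 min RT → luminescence.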

[2] = qHTS assay to identify small molecule that activate the aryl hydrocarbon receptor (AhR) signaling pathway - cell viability counter screen (AID 743086); further: nearly all actives have a fitted effect of over 45% in size; further: potency means the concentration at half of the fitted maximal effect
Procedure, shortened: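 Cytotoxicity counter screen: CellTiter-Fluor signal (30 min, 37 C) in 4000 HepG2 cells/well carrying the DRE-luciferase reporter, following 24 h compound exposure at 37 C.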

[3] = molecular target: Peroxisome proliferator-activated receptor gamma (Homo sapiens) (UniProt P37231); assay: qHTS assay to identify small molecule agonists of the peroxisome proliferator-activated receptor gamma (PPARg) signaling pathway (AID 743094; active means well fitted activation curve with a large enough effect in the signal ratio in the repeat runs, not every such curve was filed as active; the % refers to the signal ratio)
Peroxisome proliferator-activated receptor gamma (Homo sapiens), sequence (P37231 whole entry, looked up): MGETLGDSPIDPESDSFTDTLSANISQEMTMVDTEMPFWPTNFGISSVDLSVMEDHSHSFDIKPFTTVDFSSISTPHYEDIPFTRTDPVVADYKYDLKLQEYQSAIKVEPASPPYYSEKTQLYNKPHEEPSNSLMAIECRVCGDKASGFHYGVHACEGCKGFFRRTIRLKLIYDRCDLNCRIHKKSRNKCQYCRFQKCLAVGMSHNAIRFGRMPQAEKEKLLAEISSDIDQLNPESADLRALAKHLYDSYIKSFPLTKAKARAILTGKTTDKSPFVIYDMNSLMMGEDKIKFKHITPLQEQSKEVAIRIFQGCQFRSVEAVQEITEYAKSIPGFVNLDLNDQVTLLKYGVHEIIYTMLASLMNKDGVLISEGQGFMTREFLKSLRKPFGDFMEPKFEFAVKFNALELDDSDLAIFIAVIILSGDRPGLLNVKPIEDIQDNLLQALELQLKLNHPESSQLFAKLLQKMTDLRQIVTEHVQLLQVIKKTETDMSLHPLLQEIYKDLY
Procedure, shortened: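 Reporter activation was scored by fluorescence of cleaved LiveBLAzer B/G substrate (1 h, room temperature) in PPARg-bla HEK293H cells previously treated 17 h at 37C with DMSO-dissolved compounds.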

[4] = molecular target: Peroxisome proliferator-activated receptor gamma (Homo sapiens) (UniProt P37231); assay: qHTS assay to identify small molecule antagonists of the peroxisome proliferator-activated receptor gamma (PPARg) signaling pathway (AID 743191; calls by dose curve; further: series mostly up to about 63 µM; nearly all actives have a fitted effect of over 30% in size)
Procedure, shortened: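 Beta-lactamase reporter under UAS control in HEK293H PPARg-bla cells; compound treatment 17 h at 37C. Read-out: fluorescence intensity after 1 h room-temperature incubation with LiveBLAzer B/G FRET substrate.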

[5] = qHTS assay for small molecule agonists of the antioxidant response element (ARE) signaling pathway (AID 743202; active means well fitted activation curve with a large enough effect in the signal ratio in the repeat runs, not every such curve was filed as active; the % refers to the signal ratio)
Procedure, shortened: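 After 16 hours of compound treatment at 37 C, HepG2 cells with a stably integrated ARE-driven beta-lactamase reporter were loaded 2 hours at room temperature with LiveBLAzer B/G FRET substrate and fluorescence intensity measured.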

[6] = qHTS assay for small molecule activators of the heat shock response signaling pathway (AID 743210; active means well fitted activation curve with a large enough effect in the signal ratio in the repeat runs, with a control signal flat, not every such curve was filed as active; the % refers to the signal ratio; further: series mostly up to about 63 µM)
Procedure, shortened: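 Compound exposure lasted 5 h at 37 C in HeLa cells carrying a heat-shock-element-driven beta-lactamase reporter. Read-out: fluorescence intensity after 2.5 h room-temperature loading with LiveBLAzer B/G FRET substrate.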

[7] = molecular target: Peroxisome proliferator-activated receptor delta (Homo sapiens) (UniProt Q03181); assay: qHTS assay to identify small molecule agonists of the peroxisome proliferator-activated receptor delta (PPARd) signaling pathway (AID 743212; calls by dose curve;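 further: HEK293H cells with PPARd UAS beta-lactamase reporter GeneBLAzer system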)
Peroxisome proliferator-activated receptor delta (Homo sapiens), sequence (Q03181 whole entry, looked up): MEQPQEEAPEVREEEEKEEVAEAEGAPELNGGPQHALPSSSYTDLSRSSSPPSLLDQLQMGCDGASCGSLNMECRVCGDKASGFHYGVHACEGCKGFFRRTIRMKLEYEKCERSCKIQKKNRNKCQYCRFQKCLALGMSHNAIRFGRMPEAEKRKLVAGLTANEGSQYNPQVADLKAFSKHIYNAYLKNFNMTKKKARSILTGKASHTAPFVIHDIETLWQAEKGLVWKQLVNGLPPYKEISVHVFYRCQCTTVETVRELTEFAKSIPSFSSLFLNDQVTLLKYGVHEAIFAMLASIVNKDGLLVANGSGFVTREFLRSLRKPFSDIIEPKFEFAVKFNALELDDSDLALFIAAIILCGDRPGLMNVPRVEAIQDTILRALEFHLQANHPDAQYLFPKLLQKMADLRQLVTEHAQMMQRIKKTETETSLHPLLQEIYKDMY
Procedure, shortened: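 Beta-lactamase reporter readout: a ratiometric FRET signal from the LiveBLAzer substrate after 2 h at room temperature. Compound exposure at 37 °C in PPARδ-bla HEK293H cells driven by an upstream activator sequence.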

[8] = qHTS assay to identify small molecule antagonists of the peroxisome proliferator-activated receptor delta (PPARd) signaling pathway - cell viability counter screen (AID 743213); further: nearly all actives have a fitted effect of over 50% in size; further: potency means the concentration at half of the fitted maximal effect
Procedure, shortened: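 Viability counter-screen, qHTS format: PPARd-bla HEK293H, L165041 300 nM final, 17 h compound exposure at 37 C, CellTiter-Glo luminescence after 30 min RT.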

[9] = molecular target: Peroxisome proliferator-activated receptor delta (Homo sapiens) (UniProt Q03181); assay: qHTS assay to identify small molecule antagonists of the peroxisome proliferator-activated receptor delta (PPARd) signaling pathway (AID 743215; active means well fitted inhibition curve with a large enough effect in the signal ratio in the repeat runs, not every such curve was filed as active; the % refers to the signal ratio;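 further: cells stimulated with agonist L165041 at 300 nM final during compound exposure; series mostly up to about 62 µM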)
Procedure, shortened: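 Plated HEK293H PPARd-bla cells rested 5 h at 37 C and 5% CO2. Compound, then agonist L165041 at 300 nM final, was added; 17 h at 37 C followed. Substrate loading, 2 h room temperature, fluorescence measured.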

[10] = molecular target: Vitamin D3 receptor (Homo sapiens) (UniProt P11473); assay: qHTS assay to identify small molecule antagonists of the vitamin D receptor (VDR) signaling pathway (AID 743223; active means well fitted inhibition curve with a large enough effect in the signal ratio in the repeat runs, not every such curve was filed as active; the % refers to the signal ratio)
Vitamin D3 receptor (Homo sapiens), sequence (P11473 whole entry, looked up): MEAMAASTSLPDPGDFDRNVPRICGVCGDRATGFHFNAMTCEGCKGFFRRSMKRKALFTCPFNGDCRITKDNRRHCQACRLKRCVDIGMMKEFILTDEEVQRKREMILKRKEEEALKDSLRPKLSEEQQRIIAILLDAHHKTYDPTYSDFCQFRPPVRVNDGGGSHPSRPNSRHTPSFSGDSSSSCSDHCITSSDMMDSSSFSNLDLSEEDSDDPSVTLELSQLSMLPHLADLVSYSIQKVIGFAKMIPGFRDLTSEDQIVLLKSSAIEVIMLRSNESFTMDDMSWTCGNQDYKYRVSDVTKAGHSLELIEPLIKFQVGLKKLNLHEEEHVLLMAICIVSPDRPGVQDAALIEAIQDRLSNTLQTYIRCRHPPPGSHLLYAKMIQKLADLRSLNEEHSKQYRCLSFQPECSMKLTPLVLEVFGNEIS
Procedure, shortened: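 Antagonist mode uses 1alpha,25-dihydroxyvitamin D3 at 3 nM final as stimulus. VDR-bla cells receive compounds in DMSO, incubate 16 h at 37C, then a beta-lactamase FRET substrate for 2 h at room temperature before fluorescence measurement.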

[11] = qHTS assay to identify small molecule agonists of the peroxisome proliferator-activated receptor delta (PPARd) signaling pathway - cell viability counter screen (AID 743211); further: nearly all actives have a fitted effect of over 55% in size
Procedure, shortened: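 HEK293H PPARd-bla, 3000 cells/well; 5 h preincubation 37C/5% CO2; cpd in DMSO, 17 h 37C; B/G FRET substrate 2 h RT; CellTiter-Glo 30 min RT, luminescence.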

[12] = qHTS assay to identify small molecule agonists of the farnesoid-X-receptor (FXR) signaling pathway - cell viability counter screen (AID 743218); further: nearly all actives have a fitted effect of over 45% in size; further: potency means the concentration at half of the fitted maximal effect
Procedure, shortened: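 Viability of FXR-bla HEK 293T cells is measured by ATP-based CellTiter-Glo luminescence following 16 h compound treatment at 37 C and a prior 2 h room-temperature beta-lactamase substrate step.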

[13] = molecular target: Vitamin D3 receptor (Homo sapiens) (UniProt P11473); assay: qHTS assay to identify small molecule agonists of the vitamin D receptor (VDR) signaling pathway (AID 743222; calls by dose curve)
Procedure, shortened: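 Fluorescence from cleaved LiveBLAzer B/G FRET substrate served as readout. VDR-bla cells had been treated 16 h at 37C with test compounds in DMSO, following a 4 h settling period, and substrate was loaded for 2 h at RT.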

[14] = qHTS assay to identify small molecule antagonists of the peroxisome proliferator-activated receptor gamma (PPARg) signaling pathway - cell viability counter screen (AID 743194); further: nearly all actives have a fitted effect of over 55% in size
Procedure, shortened: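 Viability was measured as CellTiter-Glo luminescence in GeneBLAzer PPARg UAS-bla HEK293H cells. These cells had been exposed 17 h at 37 C to compounds together with rosiglitazone at 50 nM final, with the beta-lactamase readout taken in the same wells.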

[15] = qHTS assay for small molecule agonists of the antioxidant response element (ARE) signaling pathway - cell viability counter screen (AID 743203; calls by dose curve; further: nearly all actives have a fitted effect of over 55% in size)
Procedure, shortened: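 Viability counter screen: stably transfected ARE-bla HepG2 line, 16 hrs compound exposure at 37C/5% CO2, ATP-based CellTiter-Glo luminescence measured in the reporter wells.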

[16] = qHTS assay for small molecule activators of the heat shock response signaling pathway - cell viability counter screen (AID 743209); further: nearly all actives have a fitted effect of over 50% in size
Procedure, shortened: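 Viability of HSE-bla HeLa cells is measured with CellTiter-Glo in the wells already used for the reporter read. Compound exposure lasts 5 h at 37 C, and luminescence is read after 30 min at room temperature.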

[17] = molecular target: Bile acid receptor (Homo sapiens) (UniProt Q96RI1); assay: qHTS assay to identify small molecule antagonists of the farnesoid-X-receptor (FXR) signaling pathway (AID 743217; active means well fitted inhibition curve with a large enough effect in the signal ratio in the repeat runs, not every such curve was filed as active; the % refers to the signal ratio)
Bile acid receptor (Homo sapiens), sequence (Q96RI1 whole entry, looked up): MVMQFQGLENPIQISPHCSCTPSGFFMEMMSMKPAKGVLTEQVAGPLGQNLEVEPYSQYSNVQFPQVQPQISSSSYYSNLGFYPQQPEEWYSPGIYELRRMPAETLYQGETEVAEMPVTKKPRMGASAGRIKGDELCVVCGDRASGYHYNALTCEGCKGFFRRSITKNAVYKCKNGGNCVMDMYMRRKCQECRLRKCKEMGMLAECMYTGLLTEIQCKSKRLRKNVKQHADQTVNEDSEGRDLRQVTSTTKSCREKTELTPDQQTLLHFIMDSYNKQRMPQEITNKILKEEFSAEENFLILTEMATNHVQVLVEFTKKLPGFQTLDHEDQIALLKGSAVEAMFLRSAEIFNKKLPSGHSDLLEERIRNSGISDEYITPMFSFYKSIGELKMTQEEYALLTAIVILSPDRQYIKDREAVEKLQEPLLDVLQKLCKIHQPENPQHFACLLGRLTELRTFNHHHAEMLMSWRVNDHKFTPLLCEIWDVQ
Procedure, shortened: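 Screen of the Tox21 10K library in quantitative HTS format using FXR-UAS-bla HEK 293T reporter cells. Agonist chenodeoxycholic acid, 50 uM final, added with compounds; 16 h incubation at 37 °C; beta-lactamase FRET fluorescence measured.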

[18] = molecular target: Bile acid receptor (Homo sapiens) (UniProt Q96RI1); assay: qHTS assay to identify small molecule agonists of the farnesoid-X-receptor (FXR) signaling pathway (AID 743220; active means well fitted activation curve with a large enough effect in the signal ratio in the repeat runs, not every such curve was filed as active; the % refers to the signal ratio; further: potency means the concentration at half of the fitted maximal effect)
Procedure, shortened: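 FXR-UAS-bla HEK 293T cells carrying a UAS-driven beta-lactamase reporter were plated for 5 h at 37C/5% CO2, then exposed to DMSO-dissolved Tox21 10K compounds for 16 h at 37C. A LiveBLAzer B/G FRET substrate was loaded for 2 h at room temperature before fluorescence reading.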

[19] = qHTS assay to identify small molecule antagonists of the farnesoid-X-receptor (FXR) signaling pathway - cell viability counter screen (AID 743221; active means well fitted cell-killing curve with a large enough effect in the repeat runs, not every such curve was filed as active; further: nearly all actives have a fitted effect of over 50% in size; further: potency means the concentration at half of the fitted maximal effect)
Procedure, shortened: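 Luminescence from CellTiter-Glo measures cytotoxicity in GeneBLAzer FXR-UAS-bla HEK 293T cells. Cells were exposed to compounds with 50 uM chenodeoxycholic acid (final) for 16 h at 37 C, in wells also used for the reporter readout.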

[20] = qHTS assay to identify small molecule agonists of the vitamin D receptor (VDR) signaling pathway - cell viability counter screen (AID 743224); further: series mostly up to about 63 µM; nearly all actives have a fitted effect of over 50% in size
Procedure, shortened: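 Compounds were pin-transferred onto VDR-bla cells plated 4 h earlier; following 16 h incubation at 37C, cell viability was quantified by CellTiter-Glo luminescence after 30 min at room temperature.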

Measured: Potency

CCN(CC)c1ccc(C(=C2C=CC(=[N+](CC)CC)C=C2)c2ccc(S(=O)(=O)O)cc2S(=O)(=O)[O-])cc1
inactive: [1] | [3] | [4] | [5] | [6] | [7] | [9] | [10]
active: [2] 19.3 µM | [8] 27.5 µM

COc1ccc(C2C(=O)c3ccccc3C2=O)cc1
not listed: [8] | [14] | [15] | [16] | [17] | [18] | [19] | [20]
inactive: all other assays above

O=C(c1ccccc1)c1ccc(O)cc1
not listed: [5] | [8]
inactive: all other assays above

CC(O)Cn1cnc2c1c(=O)n(C)c(=O)n2C (stereo not drawn)
not listed: [4] | [8]
inactive: all other assays above

Cc1c(C2(c3cc(Br)c(O)c(Br)c3C)OS(=O)(=O)c3ccccc32)cc(Br)c(O)c1Br
active: [2] 10.5 µM | [12] 16.9 µM | [19] 16.9 µM
not listed: [5] | [7] | [9] | [11] | [13] | [15]
inactive: all other assays above

CCCCC[C@H](O)/C=C/[C@H]1[C@H](O)CC(=O)[C@@H]1C/C=C\CCCC(=O)O
not listed: [5] | [7] | [8] | [10] | [11] | [17] | [18] | [19]
inactive: all other assays above

O=C(Oc1ccccc1)c1ccc2ccccc2c1O
not listed: [8] | [14] | [16] | [17] | [18] | [19] | [20]
inactive: all other assays above

CC[C@H]1OC(=O)[C@H](C)[C@@H](O[C@H]2C[C@@](C)(OC)[C@@H](O)[C@H](C)O2)[C@H](C)[C@@H](O[C@@H]2O[C@H](C)C[C@H](N(C)C)[C@H]2O)[C@](C)(O)C[C@@H](C)/C(=N\OCOCCOC)[C@H](C)[C@@H](O)[C@]1(C)O
not listed: [4] | [6] | [9] | [19]
inactive: all other assays above

c1ccc(CCCc2ccncc2)cc1
active: [18] 49 µM
not listed: [3] | [5] | [6] | [9] | [10] | [13] | [17]
inactive: all other assays above

Cc1cccc2sc(N)nc12
active: [1] 27.6 µM
not listed: [4] | [5] | [8] | [16] | [17] | [18]
inactive: all other assays above

N[C@@H](Cc1cc(I)c(O)c(I)c1)C(=O)O
not listed: [3] | [4] | [17] | [18] | [19]
inactive: all other assays above

CC(=O)c1ccc[nH]1
not listed: [3] | [10] | [11] | [13] | [19]
inactive: all other assays above

CC1CCCC(=O)C1=O (stereo not drawn)
not listed: [3] | [17] | [18]
inactive: all other assays above

CNc1c2c(nn1C)CCCC2
not listed: [3] | [7] | [9] | [10] | [13] | [15] | [17] | [18]
inactive: all other assays above

CC(C)N(C)C
not listed: [3] | [13] | [17] | [18]
inactive: all other assays above

O=C(NC(Cc1cc(=O)[nH]c2ccccc12)C(=O)O)c1ccc(Cl)cc1 (stereo not drawn)
not listed: [3] | [7] | [9] | [10] | [11] | [17] | [18]
inactive: all other assays above
